Test systems include S6K1; SBK1; SGK2; SGK3; SGK; SIK2; SIK; SLK.
Holding throughout (conditions): concentration: 1 μM, replicates: in singlicate; n = 1
For experiment [1], the system named is RPS6KA4(Kin.Dom.1-N-terminal).
In experiment [2] the test system is RPS6KA4(Kin.Dom.2-C-terminal).
Experiment [3] relates to RPS6KA5(Kin.Dom.1-N-terminal).
Experiment [4] has as its system RPS6KA5(Kin.Dom.2-C-terminal).
For experiment [5], the system named is T1, RSK1(Kin.Dom.1-N-terminal).
T1 construct: gene RPS6KA1

Experiment [6] relates to T2, RSK1(Kin.Dom.2-C-terminal).
T2 construct: gene RPS6KA1

Experiment [7] concerns T3, RSK2(Kin.Dom.1-N-terminal).
T3 construct: gene RPS6KA3

The test system of experiment [8] is T4, RSK2(Kin.Dom.2-C-terminal).
T4 construct: gene RPS6KA3

Experiment [9] concerns T5, RSK3(Kin.Dom.1-N-terminal).
T5 construct: gene RPS6KA2

Experiment [10] relates to T6, RSK3(Kin.Dom.2-C-terminal).
T6 construct: gene RPS6KA2

The test system of experiment [11] is T7, RSK4(Kin.Dom.1-N-terminal).
T7 construct: gene RPS6KA6

The test system of experiment [12] is T8, RSK4(Kin.Dom.2-C-terminal).
T8 construct: gene RPS6KA6

From publication PMC5540273 (PLoS ONE, 2017) come the findings set out here.
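Further: KINOMEscan kinase panel screen.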

For `Cc1ccc(F)c(C(=O)Nc2cccc(-c3nn4ccccc4c3-c3ccnc(Nc4cccc(F)c4)n3)c2)c1F` [GSK361061], the “%Inh” value is listed as 34% in experiment [1]; 0% in experiment [2]; 21% in [3]; 0% in [4]; 65% in experiment [5]; 7% in experiment [6]. The “%Inh” value was 4% in experiment [7]; 0% in experiment [8]; 0% in experiment [9]; 7% in experiment [10]; 0% in [11]; 13% in experiment [12]. Moreover, the “%Inh” value amounted to 0% in the experiment on S6K1; 100% with SBK1; 4% in the experiment on SGK2; 2% in the experiment with SGK3; 11% in the experiment with SGK; 29% in the experiment with SIK2. Also, the “%Inh” value with SIK was found to be 68%; in the experiment on SLK, 94.2%.
With `c1ccc(-c2n[nH]cc2Nc2ccnc3ccccc23)nc1` [GW694077], the “%Inh” value was determined as 3% in experiment [1]; 56% in experiment [2]; 5% in [3]; 56% in experiment [4]; 19% in experiment [5]; 16% in experiment [6]. Moreover, the “%Inh” value in experiment [7] is 27%; in experiment [8], 24%; in experiment [9] it was 0%; in experiment [10] it was 30%; in experiment [11] it was 1%; in experiment [12], 6%. In addition, the “%Inh” value in the experiment with S6K1 is given as 33%; in the experiment on SBK1 it was 25%; in the experiment with SGK2, 61%; with SGK3, 47%; in the experiment on SGK it was 89%; with SIK2 it was 0%. The “%Inh” value with SIK and in the experiment on SLK was 0% each time.
For the compound `O=C(O)C(F)(F)F.O=C(O)C(F)(F)F.O=c1[nH]ccc2nc(N[C@@H]3CCCNC3)nc(Nc3ccc(S(=O)(=O)N4CCOCC4)cc3)c12` [GSK2177277], the “%Inh” value was found to be 98.7% in experiment [1]; 98.5% in experiment [2]; 77% in experiment [3]; 74% in [4]; 96% in experiment [5]; 75% in experiment [6]. Besides, the “%Inh” value in experiment [7] worked out at 99.7%; in experiment [8] it was 11%; in experiment [9], 99.3%; in experiment [10] it was 90.2%; in [11], 99.4%; in experiment [12], 52%. Further, the “%Inh” value in the experiment with S6K1 is on record as 98.8%; in the experiment with SBK1, 92.7%; with SGK2, 96.1%; in the experiment on SGK3 it was 99.2%; with SGK, 88%; in the experiment with SIK2 it was 84%. In addition, the “%Inh” value is 78% with SIK and 98.4% in the experiment on SLK.
For the compound `Cc1ccc(C(=O)Nc2ccc(Nc3ccnc4cc(-c5nccs5)ccc34)cc2O)cc1.Cl` [GW494702], the “%Inh” value in [1], in experiment [2], in [3], in [4], in experiment [5] and in experiment [6] was 0% in each case. Further, the “%Inh” value in experiment [7] turned out to be 0%; in experiment [8] it was 30%; in experiment [9] it was 11%; in experiment [10], 0%; in experiment [11], 0%; in experiment [12], 0%. The “%Inh” value in the experiment with S6K1 is 11%; in the experiment on SBK1 it was 6%; in the experiment on SGK2, 0%; in the experiment with SGK3 it was 0%; with SGK, 11%; in the experiment on SIK2 it was 5%. Also, the “%Inh” value was determined as 4% in the experiment with SIK and 30% with SLK.
For the compound `CN(c1ccc(NC(=O)Nc2cc(C(F)(F)F)ccc2F)cc1)c1ccnc(Nc2ccc(S(N)(=O)=O)cc2)n1` [GW809893], the “%Inh” value is on record as 26% in [1]; 1% in [2]; 14% in experiment [3]; 4% in [4]; 100% in experiment [5]; 0% in experiment [6]. The “%Inh” value is given as 8% in [7]; 28% in experiment [8]; 35% in experiment [9]; 0% in experiment [10]; 5% in [11]; 0% in experiment [12]. Also, the “%Inh” value turned out to be 40% in the experiment on S6K1; 0% with SBK1; 0% with SGK2; 22% in the experiment on SGK3; 1% with SGK; 1% in the experiment with SIK2. In addition, the “%Inh” value in the experiment with SIK is 22%; in the experiment with SLK, 96.3%.
On to `CCS(=O)(=O)c1ccc(OC)c(Nc2nccc(-c3c(-c4cccc(NC(=O)c5c(F)cccc5F)c4)nn4ncccc34)n2)c1` [GSK326180], for which the “%Inh” value in experiment [1] stood at 16%; in experiment [2], 0%; in experiment [3], 25%; in experiment [4], 0%; in experiment [5], 64%; in experiment [6] it was 0%. Further, the “%Inh” value is given as 0% in experiment [7]; 0% in experiment [8]; 29% in experiment [9]; 0% in [10]; 0% in experiment [11]; 0% in [12]. For the same compound, the “%Inh” value in the experiment on S6K1 was found to be 6%; with SBK1, 0%; in the experiment with SGK2 it was 5%; with SGK3, 0%; in the experiment with SGK, 0%; in the experiment with SIK2, 0%. Besides, the “%Inh” value worked out at 3% in the experiment on SIK and 54% with SLK.
For the compound `Cn1cc(-c2[nH]c3cc(NC(=O)[C@H](N)C4CCCCC4)cc4c3c2C=NNC4=O)cn1`, the “%Inh” value in experiment [1] turned out to be 96.8%; in experiment [2], 96.2%; in experiment [3], 34%; in [4], 59%; in experiment [5] it was 60%; in experiment [6] it was 72%. The “%Inh” value in [7] is reported as 85%; in experiment [8] it was 0%; in experiment [9], 65%; in experiment [10], 5%; in experiment [11], 86%; in experiment [12] it was 35%. Moreover, the “%Inh” value with S6K1 turned out to be 76%; in the experiment on SBK1 it was 96.2%; in the experiment on SGK2 it was 83%; in the experiment on SGK3, 99.1%; with SGK, 95.7%; in the experiment with SIK2 it was 95.2%. The “%Inh” value in the experiment with SIK was 90.8%; in the experiment with SLK, 14%.
`CN(C)S(=O)(=O)c1cc(-c2ccc3nccc(-c4cccc(S(N)(=O)=O)c4)c3c2)cnc1N` [GSK1669921]: the “%Inh” value is reported as 15% in experiment [1]; 0% in experiment [2]; 16% in [3]; 0% in [4]; 0% in [5]; 10% in experiment [6]. The “%Inh” value in experiment [7] is 21%; in [8], 76%; in experiment [9], 2%; in experiment [10], 28%; in experiment [11], 2%; in experiment [12], 44%. In addition, the “%Inh” value worked out at 19% in the experiment on S6K1; 15% with SBK1; 6% in the experiment with SGK2; 16% in the experiment with SGK3; 5% in the experiment on SGK; 10% with SIK2. For the same compound, the “%Inh” value worked out at 0% in the experiment with SIK and 2% with SLK.
Turning to `C[C@@H](Oc1cc(-n2cnc3cc(-c4ccnc(NCCS(C)(=O)=O)c4)ccc32)sc1C(N)=O)c1ccccc1Cl` [GSK907232], the “%Inh” value in experiment [1] came out at 57%; in experiment [2], 0%; in experiment [3] it was 4%; in experiment [4], 0%; in experiment [5], 11%; in [6] it was 2%. Further, the “%Inh” value was determined as 32% in experiment [7]; 4% in experiment [8]; 66% in experiment [9]; 0% in [10]; 20% in experiment [11]; 14% in [12]. The “%Inh” value came to 0% in the experiment with S6K1; 1% with SBK1; 13% in the experiment on SGK2; 0% in the experiment with SGK3; 4% with SGK; 50% in the experiment with SIK2. The “%Inh” value in the experiment with SIK was 20%; in the experiment with SLK it was 99%.
